Source: PubChem BioAssay
DT40 TDP1 CPT = growth inhibition of DT40 Tdp1-/-;hTDP1 cells with camptothecin (screen for TDP1 inhibitors). hit rate 12% among 420,000. AID 686979. Potency, µM (titrated, usually from 46.2 µM), most hits filed as inhibitors. chicken DT40 Tdp1-/-;hTDP1 cells + 20 nM CPT, ATP luminescence, 48 h; further: nearly all actives have a fitted effect of over 55% in size
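Cell growth measured by CellTiter-Glo luminescence after a minimum 48 h, 37 C compound exposure with 20 nM CPT in Tdp1-knockout DT40 cells stably expressing hTDP1, seeded 400/well; qHTS titration format.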
Gal4-VP16 FLuc = Gal4-VP16 reporter inhibition counter-screen | Drosophila S2 Gal4-VP16 UAS-luciferase, luminescence, 20 h | Potency, µM (top dose mostly 53.6 µM), most hits filed as inhibitors | hit rate 3.5% among 310,000 | AID 2546;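 further: Gal4-VP16 expression switched on by copper sulfate through the metallothionein promoter; nearly all actives have a fitted effect of over 50% in size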
ALOX12 inh = ALOX12 (human) lipoxygenase inhibition. hit rate 1.1% among 580,000. purified 12hLO, xylenol orange hydroperoxide absorbance. Potency, µM (top dose mostly 108 µM), actives largely listed as inhibitors. P18054
Target sequence (P18054 whole entry, looked up): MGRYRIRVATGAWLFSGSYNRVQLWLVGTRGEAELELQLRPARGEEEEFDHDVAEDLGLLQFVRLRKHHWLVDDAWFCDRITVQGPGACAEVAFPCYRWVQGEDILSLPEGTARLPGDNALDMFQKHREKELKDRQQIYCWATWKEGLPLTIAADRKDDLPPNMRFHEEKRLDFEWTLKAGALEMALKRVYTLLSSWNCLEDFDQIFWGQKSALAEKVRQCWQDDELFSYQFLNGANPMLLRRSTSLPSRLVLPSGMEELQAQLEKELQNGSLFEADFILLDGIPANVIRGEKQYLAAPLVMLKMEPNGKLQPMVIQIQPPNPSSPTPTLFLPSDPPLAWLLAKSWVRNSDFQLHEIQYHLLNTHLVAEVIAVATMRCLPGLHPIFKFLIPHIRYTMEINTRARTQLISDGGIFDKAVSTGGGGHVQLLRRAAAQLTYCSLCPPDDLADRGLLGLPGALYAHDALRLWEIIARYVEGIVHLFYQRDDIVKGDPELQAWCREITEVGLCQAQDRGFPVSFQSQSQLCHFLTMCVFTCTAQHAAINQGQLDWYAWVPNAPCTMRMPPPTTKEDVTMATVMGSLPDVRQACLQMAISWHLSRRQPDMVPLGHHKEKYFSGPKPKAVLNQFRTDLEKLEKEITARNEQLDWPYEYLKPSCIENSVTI
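Hydroperoxide product was detected by ferrous iron/xylenol orange as the 573 to 405 nm absorbance ratio. Arachidonic acid at 40 uM (final) was turned over for 30 min at room temperature by 150 nM human 12hLO, pH 7.0 Hepes buffer, after 15 min compound preincubation.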
DT40 TDP1 no CPT = qHTS for Inhibitors of human tyrosyl-DNA phosphodiesterase 1 (TDP1): qHTS in cells in absence of CPT | DT40 Tdp1-/- hTDP1 cells, no CPT, ATP luminescence, 48 h | Potency, µM (series often up to 46.2 µM), most hits filed as inhibitors | hit rate 15% among 420,000 | AID 686978, 2013; further: nearly all actives have a fitted effect of over 55% in size
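A cellular qHTS used chicken DT40 cells lacking endogenous Tdp1 but carrying stably transfected human TDP1. Compounds were applied without camptothecin, and cell growth kinetics were judged by ATP-dependent luminescence after ≥48 hr.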
RORg inh = blocks mouse ROR gamma transcriptional activity; P51450; Drosophila S2 Gal4-RORgamma UAS-luciferase reporter, 20 h; Potency, µM (doses to about 53.6 µM), usual class: inhibitors; hit rate 5.4% among 310,000; further: nearly all actives have a fitted effect of over 60% in size
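Stably transfected Drosophila Schneider cells are the test system, with ROR gamma fused to Gal4 and luciferase under UAS control; luminescence is read after 20 hr of 700 uM copper sulfate induction at ambient temperature.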
ELG1 repair inh = inhibitors of ELG1-dependent DNA repair in HEK293T cells; HEK293T ELG1-luciferase reporter, luminescence, 16 h; DNA damage induced by 5-fluorouridine; Potency, µM (highest dose often 46.1 µM), hits mostly inhibitors; hit rate 2.3% among 330,000; AID 504467; further: nearly all actives have a fitted effect of over 55% in size
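Overnight (16 hr) co-exposure of 2,000 cells/well to 5-fluorouridine and compound at 37 °C preceded detection. Luciferase was quantified via ONE-Glo luminescence; loss of signal denotes inhibition.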
A number is an active result; i = inactive; ? = inconclusive; nt = no result given; [ ] = another dose, or the depositor's remark. Hits are enriched below; roughly 15% of the tested compounds scored in any of these assays. The call rests on the fitted dose curve; in most records, active means well fitted curve in the direction sought with a large enough effect; inconclusive means small, poorly fitted or top-dose-only effect, or another doubt; inactive means no such curve, though single readings can be large; an effect the other way counts as inactive or inconclusive.

SMILES	DT40 TDP1 CPT	Gal4-VP16 FLuc	ALOX12 inh	DT40 TDP1 no CPT	RORg inh	ELG1 repair inh
CC1CCN(S(=O)(=O)c2ccc3c(c2)oc(=O)n3CC(=O)N2CCCCC2)CC1	i	nt	i	i	nt	nt
Cc1cc(NC(=O)c2ccccc2Cl)n(C(C)(C)C)n1	i	i	i	i	i	i
Cc1ccc(S(=O)(=O)c2cc(OC(=O)c3ccco3)ccc2OC(=O)c2ccco2)cc1	?	i	i	16.4µM	i	i
Cc1ccc(Cl)cc1NC(=O)c1ccccc1OCC(=O)Nc1ccc(Cl)cc1	?	11µM	i	5.8µM	?	i
CCOC(=O)C(CCCCCC(NC(C)=O)(C(=O)OCC)C(=O)OCC)(NC(C)=O)C(=O)OCC	nt	nt	i	nt	nt	nt
N#Cc1c(NC(=O)c2ccccc2)sc2c1CCCCC2	i	?	i	?	?	?
Cc1cc(C)n(-c2cc(C(C)(C)C)nc3c(-c4ccc(Cl)cc4)cnn23)n1	11µM	i	i	?	i	i
COc1ccc2sc(-c3ccc(S(C)(=O)=O)cc3)c(-c3ccc(SC)cc3)c2c1	26µM	nt	i	?	nt	i
COc1ccccc1/C=C1/C(=O)N(c2cc(C)cc(C)c2)C(c2cccc([N+](=O)[O-])c2)S1(=O)=O (centres undefined)	i	i	i	?	i	i
O=C1CCCCCN1CCC(=O)N1CCCC(Nc2ccc(F)cc2)C1 (centres undefined)	nt	nt	i	nt	nt	nt
CCOc1cccc(C=NCCc2ccc(OC)c(OC)c2)c1O	i	i	i	i	?	i
Cc1ccc2c(c1)-c1nc(-c3ccc4c(c3)NC(=O)CO4)cc(-c3ccc(Cl)cc3)c1CO2	1.5µM	nt	i	1.3µM	nt	nt
CCOc1ccccc1C1C(C(=O)Nc2ccccc2OC)=C(C)Nc2nc3ccccc3n21 (centres undefined)	i	nt	i	i	nt	nt
CCN(CC)c1ccc(N=C2C=CC(=O)C=C2NC(C)=O)cc1	5.2µM	nt	?	2.9µM	nt	nt
N#CC1=C(N)Oc2cc3ccccc3cc2C1c1cccs1 (centres undefined)	11µM	i	?	11µM	i	i
CC(=O)N1c2ccc(S(=O)(=O)NCC3CCC(C(=O)Nc4ccc(F)cc4)CC3)cc2CC1C (centres undefined)	16µM	nt	?	16µM	nt	nt
O=c1c2ccccc2nnn1COc1cccc(Cl)c1	i	i	i	18µM	?	?
CC(=O)c1cccc(NC(=O)c2cc3nc(-c4ccc(Br)cc4)cc(C(F)(F)F)n3n2)c1	6.5µM	nt	i	6.5µM	nt	nt
O=C(CCC1N=C2c3ccccc3N=C(SCc3cccc(F)c3)N2C1=O)NCc1ccc(F)cc1 (centres undefined)	?	nt	i	18µM	nt	nt
O=C(Nc1ccc(NC(=O)c2ccco2)c(Cl)c1)c1ccccc1	?	i	i	23µM	i	i
CC(=O)Nc1cc(-c2cccc(C(=O)NCCO)c2)cn2c(-c3cccc(C(F)(F)F)c3)cnc12	18µM	nt	i	23µM	nt	nt
CN1CCC2(CC1)CN(C(=O)Nc1ccccc1)Cc1ccccc1O2	nt	nt	i	nt	nt	nt
CCCNC(=O)Cn1nc(C)n2nc(-c3ccc(CC)cc3)cc2c1=O	nt	nt	i	nt	nt	nt
COC(=O)CCCNC(=O)Cn1ccc2cc(Br)ccc21	nt	nt	i	nt	nt	nt
CC(Oc1ccc(-c2ccccc2)c(F)c1)c1ccn(S(=O)(=O)c2ccc(Cl)cc2)n1 (centres undefined)	14.6µM	i	i	?	i	i
SMILES	DT40 TDP1 CPT	Gal4-VP16 FLuc	ALOX12 inh	DT40 TDP1 no CPT	RORg inh	ELG1 repair inh
Cc1cccc(NC(=O)c2oc3ccccc3c2NC(=O)c2nn(-c3cccc(C)c3)ccc2=O)c1	nt	nt	i	nt	nt	nt
CCOC(=O)C1CCCN(CC(=O)/C=C2/N(C)c3ccccc3C2(C)C)C1 (centres undefined)	?	?	?	13µM	i	i
Cc1cc(N2C(=O)C(O)=C(C(=O)c3ccc(C)o3)C2c2cccc(Oc3ccccc3)c2)no1 (centres undefined)	?	i	?	23µM	?	i
COc1ccc(COC(=O)c2ccc(C)c(S(=O)(=O)N3CCOCC3)c2)cc1F	i	nt	i	i	nt	18.3µM
C=C(CN(C)C)C(=O)c1ccc(C)cc1C	0.52µM	nt	?	0.58µM	nt	nt
O=C(CCC1N=C2c3ccccc3N=C(SCc3ccc(Cl)cc3)N2C1=O)NCCc1ccccc1 (centres undefined)	18µM	nt	i	?	nt	nt
O=C(COC(=O)c1ccc(-c2ccccc2)cc1)Nc1ccccc1-c1ccccc1	?	?	i	10µM	i	i
CC(=O)NC(=S)NNC(=O)COc1ccc(Br)cc1	i	i	i	i	i	?
CN(C)c1ccc(C=c2c3cc([N+](=O)[O-])ccc3n3c2cc(-c2ccccc2)[n+]3C)cc1	2.9µM	nt	7.9µM	2.6µM	nt	nt
O=C(Cc1cccc(Cl)c1)N1CCC2(CC1)COc1ccccc1[S+](=O)([O-])N2	nt	nt	i[6.33 µM]	nt	nt	nt
COc1ccc2c(c1)c(/C=C/c1cc[n+](C)cc1)cn2C	4.6µM	i	50µM	4.6µM	i	?
CSC(=S)N/N=C/c1ccc(N(C)C)cc1	4.6µM	2µM	i	5.2µM	0.25µM	?
c1ccc(-c2ccnc3nc(N4CCN(c5ccccc5)CC4)nn23)cc1	18µM	i	i	21µM	i	i
Cc1cn2nnc(C(=O)NCc3ccc(C(C)C)cc3)c2c(=O)[nH]1	nt	nt	i	nt	nt	nt
Cc1ccc(S(=O)(=O)N2CCCCC2C(=O)N(C)c2ccccc2)cc1 (centres undefined)	16µM	i	i	15µM	i	i
CCc1ccc(OCC(=O)NC(NC(=S)Nc2ccccc2C)C(Cl)(Cl)Cl)cc1 (centres undefined)	?	5µM	i	?	6.3µM	i
N#CC1=C(N)Oc2cc(N)ccc2C1c1cc(Br)cs1 (centres undefined)	?	i	i	?	i	i
CC(C)N1C(=O)C2(CCCC2)C1C(=O)N1CCc2ccccc21 (centres undefined)	nt	nt	i	nt	nt	nt
Cc1cc2nc3n(c(=O)c2n1CC(=O)Nc1ccccc1C(C)C)CCCCC3	nt	nt	i	nt	nt	nt
CCOC(=O)c1cnc(SC2CC(=O)N(c3ccc(OC)c(OC)c3)C2=O)nc1N (centres undefined)	21µM	i[0.365 µM]	i	?	?	i
CC(C)c1ccc(/C=C/C(=O)NC(=S)Nc2ccc(CN3CCOCC3)cc2)cc1	9.2µM	5µM	40µM	18µM	2.8µM	?
COc1cc2nc(Cl)nc(NC(C)C)c2cc1OC	14.1µM	nt	nt	15.8µM	nt	nt
O=C(Nc1cc(=O)[nH]c2nc(C(F)(F)F)nn12)c1ccc(Cl)cc1Cl	nt	nt	25µM	nt	nt	nt
CCn1ncc(N2CCC(NC(=O)CCC3CCCC3)CC2)cc1=O	nt	nt	i	nt	nt	nt
COc1ccc(C(=O)N2CCC[C@H]2c2nc(-c3ccc(OC)c(OC)c3)no2)cc1F	nt	nt	i	nt	nt	nt
COc1ccc(C(c2nnnn2Cc2ccc(F)cc2)N2CCN(c3ccccc3)CC2)cc1 (centres undefined)	?	i	i	?	i	i
Cc1ccccc1NC(=O)c1cc2c(C)nc3ccccc3c2o1	?	i	i	23µM	i	?
S=c1[nH]nc(COc2ccc(Cl)cc2)n1Cc1ccco1	i	?	39.8µM	20.6µM	3.16µM	i
CCN1CCN(c2ccc(NC(=O)c3ccc([N+](=O)[O-])o3)cc2Cl)CC1	0.581µM	i[10 µM]	i	0.517µM	i	?
